The values below come from PubChem BioAssay AID624256 (NMMLSC, 2012).

Screen size: about 360,000 compounds; about 3,700 (1%) were called active. Not shown: some 2% with an inconclusive outcome.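 Rule for the calls: active = normalized GFP-positive differentiation at or above the plate's own cutoff, the solvent-only control mean plus 3 SD; inconclusive = no clear call, values can overlap the other calls; inactive = the rest.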 The sample as a whole holds a higher share of actives than the screen did.

The assay in a line: induction of myeloid progenitor differentiation, primary screen, cell-based, flow cytometry, MLPCN library (AID 624256).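 For GFP+ MAC1+ double positive: cells exposed to compound for four days before flow analysis.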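 For normalized GFP-positive differentiation: cells exposed to compound for four days before flow analysis; 0% = DMSO wells and 100% = fulvestrant positive control at 5 µM.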 As to conditions: ER-HoxA9 myeloid progenitors, lysozyme-GFP differentiation, at 10 µM; GFP+ MAC1+ double positive: measured here: differentiation confirmed by MAC1 staining, stronger effect = higher value; normalized GFP-positive differentiation: stronger effect = higher value.
In the case of `CC1(C(=O)NS(=O)(=O)c2cccc(F)c2)CCN1C(=O)Cc1ccc(Cl)cc1Cl` (centres undefined), the GFP+ MAC1+ double positive is 0.9% and the compound was called inactive.

On to `CSCCC(NS(=O)(=O)/C=C/c1ccccc1)C(=O)N1CCC(C)CC1` (centres undefined), for which the GFP+ MAC1+ double positive was 1% and the compound was called inactive.

Turning to `Cc1ccc2nc(NC(=O)CSc3nc(=O)n(CCCN(C)C)c4c3CCC4)sc2c1`, the GFP+ MAC1+ double positive was 1.3% and the result was inactive.

In the case of `O=C(Nc1ccc2c(c1)OCCO2)C1c2ccccc2OCC(=O)N1Cc1ccccn1` (centres undefined), the GFP+ MAC1+ double positive was 1.3% and the call was inactive.

For the compound `CN(C(=O)CN1CCN(c2cc(-c3ccc(OCc4ccccc4)cc3)ncn2)CC1)c1ccccc1`, the GFP+ MAC1+ double positive is 1.4% and the compound was classed as inactive.

With `CN1C(=O)c2cccc3c(N)ccc(c23)C1=O`, the GFP+ MAC1+ double positive is 1.9% and the normalized GFP-positive differentiation was 96.2% (active).

On to `O=C(NC(c1ccc(-c2ccccc2)cc1)c1cnccn1)C1CCN(CCOc2ccc(Cl)cc2Cl)CC1` (centres undefined), for which the GFP+ MAC1+ double positive was 1.7% and the call was inactive.

Turning to `CC1(C(=O)NS(=O)(=O)c2ccccc2)CCN1C(=O)C1CCCCC1` (centres undefined), the GFP+ MAC1+ double positive was 1.3% and the compound was classed as inactive.

Turning to `COc1cnc(-c2ccccn2)nc1Oc1ccc(C(C)(C)C)cc1`, the GFP+ MAC1+ double positive amounted to 12.1% and the normalized GFP-positive differentiation was 308% (active).

Turning to `CCN1C[C@@H]2[C@@H]3C(=O)N(C)C(=O)[C@@H]3[C@](C)(C1=O)N2C(=O)c1ccccc1`, the GFP+ MAC1+ double positive came to 10.9% and the normalized GFP-positive differentiation is 43.5% (active).

For `CSc1ncccc1C(=O)NCc1ccccc1Cl`, the GFP+ MAC1+ double positive turned out to be 0.9% and the result was inactive.

As for `O=C1Nc2ccccc2NC(c2ccc3c(c2)OCO3)=C1N(Cc1ccc(F)cc1)C(=O)c1ccco1`, the GFP+ MAC1+ double positive amounted to 0.3% and the compound was called inactive.

Regarding `Cc1cc(=O)oc(C)c1C(=O)NCCN(C)Cc1ccccc1`, the GFP+ MAC1+ double positive came out at 0.6% and the compound was called inactive.

For `CCOC(=O)[C@H]1Nc2ccc(Cl)cc2[C@@H]2[C@H]1C1CC(c3ccccc31)N2C(=O)OCc1ccccc1` (some centres undefined), the GFP+ MAC1+ double positive came out at 1% and the compound was called inactive.

As to `O=C(Nc1cccc2ccccc12)c1[nH]c(-c2ccccc2)c2c1C(=O)N(C1CC1)C2=O`, the GFP+ MAC1+ double positive turned out to be 1.2% and the result was inactive.

As to `CC1=C(C(N)=O)C(c2ccc3c(c2)OCO3)n2nc(-c3cccc(C)c3)nc2N1` (centres undefined), the GFP+ MAC1+ double positive was found to be 2% and the normalized GFP-positive differentiation is 8.9% (active).

In the case of `O=C1C(Sc2cccc(F)c2)=C[C@@]2(O)CC[C@@H](O)[C@]1(Sc1cccc(F)c1)[C@H]2O`, the GFP+ MAC1+ double positive worked out at 2% and the result was inactive.

`Cc1cc2nc(-c3ccc(F)cc3)c(Cc3ccsc3)n2c(C)c1Br`: the GFP+ MAC1+ double positive came out at 1.3% and the call was inactive.

As for `CCCNC(=O)C1(C)CCN(C(=O)c2cc(F)ccc2C)C1` (centres undefined), the GFP+ MAC1+ double positive was 1.2% and the result was inactive.

Turning to `COc1cccc(/C=C2\SC(=S)N(CCCC(=O)N3CCOCC3)C2=O)c1`, the GFP+ MAC1+ double positive came to 2.7% and the normalized GFP-positive differentiation was 19% (active).

On to `COCCCn1c(=O)/c(=C/c2ccccc2OC(C)C)s/c1=C(\C#N)C(=O)Nc1ccc(C(=O)O)cc1`, for which the GFP+ MAC1+ double positive was 2.8% and the normalized GFP-positive differentiation is 20.2% (active).

For `CCOC(=O)[C@]12CCC=C1N(Cc1ccccc1)C(=O)[C@H](CC(=O)N1CCCC1)C2`, the GFP+ MAC1+ double positive stood at 0.9% and the compound was called inactive.

On to `O=C(c1ccc(C(F)(F)F)cc1)N1CCC(=O)N([C@H](COCc2ccccc2)Cc2ccccc2)CC1`, for which the GFP+ MAC1+ double positive was determined as 0.6% and the outcome was inactive.

Take `COC(=O)C1C(=O)c2c([nH]c(C(=O)OCCSC)c2C)CC1C` (centres undefined): the GFP+ MAC1+ double positive is 3.1% and the result was inactive.

Take `O=C(COC(=O)c1ccccc1O)NCc1ccco1`: the GFP+ MAC1+ double positive is 0.8% and the result was inactive.

For `COc1ccc(C(O)C(O)(C(=O)OC(C)C)c2ccc(C)cc2)cc1` (centres undefined), the GFP+ MAC1+ double positive was 2.5% and the result was inactive.

For the compound `Nc1nc2cc(Cl)ccc2n1N`, the GFP+ MAC1+ double positive was determined as 1.5% and the compound was classed as inactive.

`CC1(C(=O)OCC(=O)Nc2ncc(Cl)cc2Cl)CC1(Cl)Cl` (centres undefined): the GFP+ MAC1+ double positive came out at 0.3% and the compound was classed as inactive.

Consider `Cc1cccn2c(=O)c(C=O)c(Nc3ccc(S(N)(=O)=O)cc3)nc12`, for which the GFP+ MAC1+ double positive amounted to 0.8% and the compound was called inactive.

Take `O=C(CN1CCOC1=O)N1CCCC(Nc2ccc(F)c(F)c2)C1` (centres undefined): the GFP+ MAC1+ double positive came to 3.1% and the result was inactive.

As to `CCCCN(C=O)c1c(CC)nc2c(OCCC3CCCCC3)cccn12`, the GFP+ MAC1+ double positive amounted to 0.7% and the result was inactive.

As for `CN(Cc1ccccc1F)c1cc2c(c3c1ccn3C)C1CCC2O1` (centres undefined), the GFP+ MAC1+ double positive was 2.1% and the outcome was inactive.

On to `CCOC(=O)C1=C(CN2CCc3ccccc32)NC(=O)NC1c1cccc([N+](=O)[O-])c1` (centres undefined), for which the GFP+ MAC1+ double positive turned out to be 1.5% and the normalized GFP-positive differentiation is 18.4% (active).

Regarding `CC(=O)Nc1cccc(Nc2ccc(C#N)cc2)c1`, the GFP+ MAC1+ double positive is 0.5% and the compound was called inactive.

Regarding `COc1ccc(/C=C(\C#N)C(=O)NCCCn2ccnc2)cc1`, the GFP+ MAC1+ double positive was determined as 0.1% and the result was inactive.

For the compound `CC(C)c1cccc(C(C)C)c1Nc1cn[nH]c1`, the GFP+ MAC1+ double positive was found to be 0.2% and the compound was classed as inactive.

For `C=CCC[C@H](CCCCC)OC(=O)/C=C/[C@H](O)[C@@H](O)C[C@@H](O)CC=C`, the GFP+ MAC1+ double positive came to 1.1% and the compound was classed as inactive.

Turning to `CCCOc1ccc(C2=CSC3=NCCN23)cc1Cl`, the GFP+ MAC1+ double positive came out at 0.8% and the result was inactive.

Consider `Cc1ccccc1OCC(=O)NCC(=O)OCC(=O)c1ccc2ccccc2c1`, for which the GFP+ MAC1+ double positive was found to be 3.6% and the normalized GFP-positive differentiation was 24.5% (active).

As for `COc1cc(/C=N/O)cc(Br)c1OCc1cccc(Cl)c1`, the GFP+ MAC1+ double positive worked out at 0.1% and the outcome was inactive.

For the compound `COc1c(C(=O)N2CCCC2)ccc2ccccc12`, the GFP+ MAC1+ double positive was 0.8% and the compound was classed as inactive.

Regarding `CO[C@@H]1CN(C)C(=O)c2cc(NC(=O)C3CC3)ccc2OC[C@H](C)N(C(=O)CN2CCOCC2)C[C@@H]1C`, the GFP+ MAC1+ double positive was 1.2% and the outcome was inactive.
